Test results taken from the supplement of paper PMC6555819.

How the values were obtained:
Test in all cases: PBM binding z-score (relative to random genomic background probes); higher = stronger binding; sequences stand for … in GC…GCGATTGACAGCGTAGAATGAAGG
[1] = test system: PPARg:RXRa DBDmut IVT, anti-RXR (DBD mutation: RXRa K156A/R161A, NR concentration 270 nM, RXRa partner concentration 90 nM)
How it was run: (§1)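 Binding buffer was PBS pH 7.4 with 2% milk, 0.02% Triton X-100, 1 mM DTT, 0.2 mg/mL BSA and 0.4 mg/ml salmon testes DNA. In it, ligand-free nuclear receptor dimers were incubated 1 h on custom Agilent 4×180K protein-binding microarrays carrying double-stranded probes. Antibodies against each partner (one per run) detected binding, and z-scores were calculated against random background probes after regression normalization of scanned fluorescence.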

[2] = test system: PPARg:RXRa IVT, anti-PPARg (NR concentration 270 nM, RXRa partner concentration 90 nM)
How it was run: as §1

[3] = test system: PPARg DBDmut:RXRa IVT, anti-PPARg (DBD mutation: PPARg1 K132A/R137A, NR concentration 270 nM, RXRa partner concentration 90 nM)
How it was run: as §1

[4] = test system: PPARg DBDmut IVT, anti-PPARg (DBD mutation: PPARg1 K132A/R137A, NR concentration 270 nM)
How it was run: as §1

[5] = test system: PPARg homodimer (NR concentration 180 nM)
How it was run: as §1

[6] = test system: PXR:RXRa (NR concentration 270 nM, RXRa partner concentration 90 nM)
How it was run: as §1

[7] = test system: PXR homodimer (NR concentration 270 nM)
How it was run: as §1

[8] = test system: RARa:RXR (NR concentration 270 nM, RXRa partner concentration 90 nM)
How it was run: as §1

[9] = test system: RARa homodimer (NR concentration 270 nM)
How it was run: as §1

[10] = test system: RARb:RXRa (NR concentration 270 nM, RXRa partner concentration 90 nM)
How it was run: as §1

[11] = test system: RARb homodimer (NR concentration 270 nM)
How it was run: as §1

[12] = test system: RARg:RXRa (NR concentration 270 nM, RXRa partner concentration 90 nM)
How it was run: as §1

[13] = test system: RARg homodimer (NR concentration 270 nM)
How it was run: as §1

[14] = test system: RXRa DBDmut IVT, anti-RXR (DBD mutation: RXRa K156A/R161A, NR concentration 90 nM)
How it was run: as §1

[15] = test system: RXRa homodimer (NR concentration 180 nM)
How it was run: as §1

[16] = test system: THRa:RXRa (NR concentration 90 nM, RXRa partner concentration 90 nM)
How it was run: as §1

[17] = test system: THRa homodimer (NR concentration 90 nM)
How it was run: as §1

[18] = test system: VDR homodimer (NR concentration 270 nM)
How it was run: as §1

Sequence	PBM binding z-score [1]	PBM binding z-score [2]	PBM binding z-score [3]	PBM binding z-score [4]	PBM binding z-score [5]	PBM binding z-score [6]	PBM binding z-score [7]	PBM binding z-score [8]	PBM binding z-score [9]	PBM binding z-score [10]	PBM binding z-score [11]	PBM binding z-score [12]	PBM binding z-score [13]	PBM binding z-score [14]	PBM binding z-score [15]	PBM binding z-score [16]	PBM binding z-score [17]	PBM binding z-score [18]
TCTGCTAGGTCAGTTAGTCAGCTAACGAGCTGCC	2.31	2.39	0.967	0.0395	-0.199	0.00438	-0.871	0.377	-0.653	2.89	1.99	2.4	3.3	0.561	0.813	0.906	-0.364	-0.726
TCTATTAGCTGAAGGGCAACCGACGAGTCCGTTT	1.6	0.162	0.664	0.466	-0.169	0.472	0.237	0.362	-0.62	1.29	0.986	0.404	0.211	0.755	0.365	-0.0875	-0.551	0.695
GATAGAGGGTCAAGGCCAGAGTACGCGTATTGAT	2.88	3.71	0.404	0.208	1.98	2.84	0.414	3.34	0.0585	4.12	3.47	4.81	4.67	1.49	4.38	2.65	0.388	1.59
TCTATTAGCTGATTAGGGCAACCGAAACAGCGGA	1.49	1.49	0.731	0.319	-0.183	-0.0443	-0.871	0.252	-0.337	0.444	-0.0375	0.212	0.313	0.509	0.233	0.211	-0.143	-0.58
AATACAGGGACACTAGGCCAGAGTAGGTACGAAT	0.603	1.52	0.579	0.0521	-0.62	-0.635	0.0323	-0.555	-0.036	0.688	0.487	0.347	0.984	0.0578	-0.151	0.812	0.241	0.347
ATATGTAGGTTATCGAGTCATTCAGTTTGCGCAT	6.65	6.84	3.25	2.73	1.91	0.622	0.241	0.687	1	0.872	0.699	0.829	0.699	0.829	0.932	0.512	0.232	0.932
ACTAGCAGGCAAAGGGTCACTCAAGATTAGTCCG	0.313	2.76	-0.0407	-1.05	2.82	3.4	0.241	4.35	1.42	3.42	3.87	3.98	3.89	0.88	4.31	2.58	0.198	1.57
CTCGAAAGGTAGGTTGAGGTGAGTATACGGATAA	-0.151	0.611	0.405	0.253	0.0947	0.293	-0.116	0.461	-0.0281	0.475	0.59	0.129	0.396	-0.171	0.223	3.9	1.24	0.0952
